Source: article PMC7862700, “An all-to-all approach to the identification of sequence-specific readers for epigenetic DNA modifications on cytosine”

Key:
Test in all cases: DAPPL (digital affinity profiling via proximity ligation, sequencing); 10 mM Tris-HCl pH 7.5, 50 mM NaCl, 1 mM DTT, 4% glycerol, room temperature, 30 min; GST-TFs on glutathione beads, 16-mer random dsDNA library, 0.1% formaldehyde crosslink after washing; high values mean tight binding
FEV = molecular target: T1, FEV (Homo sapiens, UniProt Q99581 1-238); conditions: protein: recombinant; tags: N-terminal GST; dsDNA, one strand shown
T1 sequence: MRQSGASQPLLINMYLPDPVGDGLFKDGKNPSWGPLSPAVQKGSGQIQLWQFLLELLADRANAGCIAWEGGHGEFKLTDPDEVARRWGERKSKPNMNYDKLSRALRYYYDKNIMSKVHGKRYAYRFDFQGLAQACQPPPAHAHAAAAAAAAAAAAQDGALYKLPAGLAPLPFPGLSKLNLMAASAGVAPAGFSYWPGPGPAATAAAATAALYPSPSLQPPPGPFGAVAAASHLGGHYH
Summary of the method: (§1)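 Human transcription factors fused to GST were expressed in yeast, captured on glutathione beads, given DNA barcodes and pooled with a GST-only negative control. Pools were incubated with 200 nmole of a 16-mer random double-stranded DNA library in Tris/NaCl/DTT/glycerol buffer at room temperature for 30 min. They were then washed, crosslinked with 0.1% formaldehyde, proximity-ligated (BsaI/T4 ligase, 1 h, 37 °C), PCR-amplified and sequenced on an Illumina NextSeq500. Binding signal is each 6-mer's read frequency for a factor divided by its frequency for the GST control.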

ETV5 = ETV5 (Homo sapiens, UniProt P41161 1-510); conditions: protein: recombinant; tags: N-terminal GST; dsDNA, one strand shown
ETV5, sequence (P41161 whole entry): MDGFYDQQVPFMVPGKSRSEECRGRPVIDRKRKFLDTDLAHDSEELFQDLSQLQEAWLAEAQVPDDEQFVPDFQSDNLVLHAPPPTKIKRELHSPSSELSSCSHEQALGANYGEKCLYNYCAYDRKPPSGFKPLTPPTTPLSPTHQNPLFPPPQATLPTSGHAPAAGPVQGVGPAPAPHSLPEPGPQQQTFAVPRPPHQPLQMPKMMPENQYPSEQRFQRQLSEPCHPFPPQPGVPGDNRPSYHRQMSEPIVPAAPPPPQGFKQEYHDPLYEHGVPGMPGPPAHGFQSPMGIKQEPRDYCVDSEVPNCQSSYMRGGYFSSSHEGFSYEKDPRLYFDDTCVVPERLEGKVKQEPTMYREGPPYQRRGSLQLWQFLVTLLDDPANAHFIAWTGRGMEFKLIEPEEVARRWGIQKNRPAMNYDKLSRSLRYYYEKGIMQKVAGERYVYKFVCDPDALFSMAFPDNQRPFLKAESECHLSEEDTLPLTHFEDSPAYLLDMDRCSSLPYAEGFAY
Summary of the method: as §1

HSF1 = HSF1 (Homo sapiens, UniProt Q00613 1-529); conditions: protein: recombinant; tags: N-terminal GST; chain copies: 3; dsDNA, one strand shown
HSF1, sequence (Q00613 whole entry): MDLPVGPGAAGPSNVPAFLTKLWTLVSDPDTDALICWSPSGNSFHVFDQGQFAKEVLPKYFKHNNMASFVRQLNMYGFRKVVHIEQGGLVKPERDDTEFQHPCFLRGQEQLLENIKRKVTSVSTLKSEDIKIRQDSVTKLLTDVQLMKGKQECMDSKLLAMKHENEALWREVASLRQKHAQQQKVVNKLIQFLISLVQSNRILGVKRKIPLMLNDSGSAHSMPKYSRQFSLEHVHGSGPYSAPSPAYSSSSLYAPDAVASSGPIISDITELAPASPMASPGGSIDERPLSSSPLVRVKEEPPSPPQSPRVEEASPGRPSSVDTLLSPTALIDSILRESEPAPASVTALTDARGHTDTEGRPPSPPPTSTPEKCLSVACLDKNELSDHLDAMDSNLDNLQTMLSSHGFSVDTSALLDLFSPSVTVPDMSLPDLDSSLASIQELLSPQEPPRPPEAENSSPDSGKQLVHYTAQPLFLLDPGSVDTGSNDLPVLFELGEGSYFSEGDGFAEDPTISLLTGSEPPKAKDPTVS
Summary of the method: as §1

SPIC = molecular target: T2, SPIC (Homo sapiens, UniProt Q8N5J4 1-248); conditions: protein: recombinant; tags: N-terminal GST; dsDNA, one strand shown
T2 sequence: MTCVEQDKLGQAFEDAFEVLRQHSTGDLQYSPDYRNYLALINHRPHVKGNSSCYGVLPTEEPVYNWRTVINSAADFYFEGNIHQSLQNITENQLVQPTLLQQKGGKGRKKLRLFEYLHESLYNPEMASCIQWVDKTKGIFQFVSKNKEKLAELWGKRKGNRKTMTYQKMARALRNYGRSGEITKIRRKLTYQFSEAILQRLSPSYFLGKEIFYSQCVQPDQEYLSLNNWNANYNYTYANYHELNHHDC
Summary of the method: as §1

ELF4 = ELF4 (Homo sapiens, UniProt Q99607 1-663); conditions: protein: recombinant; tags: N-terminal GST; dsDNA, one strand shown
ELF4, sequence (Q99607 whole entry): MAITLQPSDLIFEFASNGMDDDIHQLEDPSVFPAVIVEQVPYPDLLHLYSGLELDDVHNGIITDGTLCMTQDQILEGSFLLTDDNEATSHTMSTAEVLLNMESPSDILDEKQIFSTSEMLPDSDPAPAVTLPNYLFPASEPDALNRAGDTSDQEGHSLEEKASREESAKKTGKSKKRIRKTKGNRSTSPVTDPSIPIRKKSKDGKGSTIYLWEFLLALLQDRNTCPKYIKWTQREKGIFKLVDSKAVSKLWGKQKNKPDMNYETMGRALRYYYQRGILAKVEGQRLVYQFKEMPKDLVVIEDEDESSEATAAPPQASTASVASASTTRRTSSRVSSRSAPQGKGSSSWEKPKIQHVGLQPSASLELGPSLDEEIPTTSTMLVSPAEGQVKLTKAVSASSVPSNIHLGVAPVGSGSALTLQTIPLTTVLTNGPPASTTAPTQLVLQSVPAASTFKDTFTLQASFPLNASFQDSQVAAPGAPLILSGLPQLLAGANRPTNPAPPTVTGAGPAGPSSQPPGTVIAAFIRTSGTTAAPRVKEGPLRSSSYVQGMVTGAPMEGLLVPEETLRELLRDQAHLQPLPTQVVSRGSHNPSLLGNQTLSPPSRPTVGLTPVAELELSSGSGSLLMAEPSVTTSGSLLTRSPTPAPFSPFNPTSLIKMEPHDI
Summary of the method: as §1

ELK4 = molecular target: T3, ELK4 (Homo sapiens, UniProt P28324-2 1-405); conditions: protein: recombinant; tags: N-terminal GST; dsDNA, one strand shown
T3 sequence: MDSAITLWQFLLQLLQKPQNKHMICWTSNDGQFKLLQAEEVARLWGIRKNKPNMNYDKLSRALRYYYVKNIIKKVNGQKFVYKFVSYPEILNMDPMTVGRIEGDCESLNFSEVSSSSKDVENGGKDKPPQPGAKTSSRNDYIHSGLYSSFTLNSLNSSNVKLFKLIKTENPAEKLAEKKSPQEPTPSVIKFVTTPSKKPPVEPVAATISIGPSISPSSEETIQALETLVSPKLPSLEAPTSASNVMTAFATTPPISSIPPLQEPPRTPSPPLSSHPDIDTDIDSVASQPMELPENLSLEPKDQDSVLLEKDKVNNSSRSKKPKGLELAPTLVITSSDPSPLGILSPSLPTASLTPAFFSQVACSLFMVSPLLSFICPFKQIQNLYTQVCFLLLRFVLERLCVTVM
Summary of the method: as §1

ETV2 = molecular target: T4, ETV2 (Homo sapiens, UniProt O00321 1-342); conditions: protein: recombinant; tags: N-terminal GST; dsDNA, one strand shown
T4 sequence: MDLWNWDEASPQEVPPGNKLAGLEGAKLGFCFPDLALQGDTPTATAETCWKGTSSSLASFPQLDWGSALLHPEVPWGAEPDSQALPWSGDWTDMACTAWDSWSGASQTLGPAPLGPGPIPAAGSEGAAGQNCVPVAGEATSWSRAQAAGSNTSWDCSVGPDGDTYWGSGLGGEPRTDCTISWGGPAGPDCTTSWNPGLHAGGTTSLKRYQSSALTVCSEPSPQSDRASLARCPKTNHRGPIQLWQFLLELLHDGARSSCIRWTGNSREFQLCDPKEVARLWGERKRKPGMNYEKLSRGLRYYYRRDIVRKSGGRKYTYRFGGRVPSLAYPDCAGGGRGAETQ
Summary of the method: as §1

ELF3 = molecular target: T5, ELF3 (Homo sapiens, UniProt P78545 1-371); conditions: protein: recombinant; tags: N-terminal GST; dsDNA, one strand shown
T5 sequence: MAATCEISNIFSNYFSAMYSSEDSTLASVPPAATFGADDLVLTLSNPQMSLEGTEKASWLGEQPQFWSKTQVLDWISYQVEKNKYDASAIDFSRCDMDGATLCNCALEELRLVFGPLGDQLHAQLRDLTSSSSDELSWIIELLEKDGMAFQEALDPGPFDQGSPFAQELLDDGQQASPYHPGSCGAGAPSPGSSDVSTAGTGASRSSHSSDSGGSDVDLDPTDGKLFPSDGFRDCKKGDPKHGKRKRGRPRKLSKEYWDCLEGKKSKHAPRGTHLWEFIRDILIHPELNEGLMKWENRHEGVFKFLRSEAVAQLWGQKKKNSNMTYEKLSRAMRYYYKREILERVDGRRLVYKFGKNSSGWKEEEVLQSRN
Summary of the method: as §1

CRX = CRX (Homo sapiens, UniProt O43186 1-299); conditions: protein: recombinant; tags: N-terminal GST; dsDNA, one strand shown
CRX, sequence (O43186 whole entry): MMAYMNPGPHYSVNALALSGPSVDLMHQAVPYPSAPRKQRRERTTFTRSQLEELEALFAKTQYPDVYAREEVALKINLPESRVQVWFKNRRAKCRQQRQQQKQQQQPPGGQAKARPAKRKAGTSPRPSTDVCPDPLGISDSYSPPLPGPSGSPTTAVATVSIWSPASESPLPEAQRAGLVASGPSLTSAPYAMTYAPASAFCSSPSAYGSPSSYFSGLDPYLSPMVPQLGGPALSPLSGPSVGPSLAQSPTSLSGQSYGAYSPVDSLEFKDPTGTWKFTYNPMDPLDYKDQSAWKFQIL
Summary of the method: as §1

ETV1 = ETV1 (Homo sapiens, UniProt P50549 1-477); conditions: protein: recombinant; tags: N-terminal GST; dsDNA, one strand shown
ETV1, sequence (P50549 whole entry): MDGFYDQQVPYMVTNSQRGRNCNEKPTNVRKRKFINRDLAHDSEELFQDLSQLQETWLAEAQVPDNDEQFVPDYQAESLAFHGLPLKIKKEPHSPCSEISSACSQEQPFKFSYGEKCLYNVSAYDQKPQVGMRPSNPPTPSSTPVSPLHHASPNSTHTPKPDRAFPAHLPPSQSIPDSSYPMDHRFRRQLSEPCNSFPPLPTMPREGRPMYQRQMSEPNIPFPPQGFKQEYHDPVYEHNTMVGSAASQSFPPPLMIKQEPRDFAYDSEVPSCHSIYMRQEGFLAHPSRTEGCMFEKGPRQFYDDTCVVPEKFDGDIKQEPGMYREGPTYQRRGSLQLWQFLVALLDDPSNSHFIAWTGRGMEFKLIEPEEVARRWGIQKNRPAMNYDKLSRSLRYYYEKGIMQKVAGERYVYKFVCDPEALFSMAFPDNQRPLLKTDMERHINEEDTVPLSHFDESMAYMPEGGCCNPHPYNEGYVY
Summary of the method: as §1

Sequence: CTTCTG
- binding signal (FEV): 1.23 fold enrichment (6-mer frequency, TF over GST control)
- binding signal (ETV5): 1.35 fold enrichment (6-mer frequency, TF over GST control)
- binding signal (HSF1): 2.07 fold enrichment (6-mer frequency, TF over GST control)
- binding signal (SPIC): 1.39 fold enrichment (6-mer frequency, TF over GST control)
- binding signal (ELF4): 1.42 fold enrichment (6-mer frequency, TF over GST control)
- binding signal (ELK4): 1.57 fold enrichment (6-mer frequency, TF over GST control)
- binding signal (ETV2): 1.32 fold enrichment (6-mer frequency, TF over GST control)
- binding signal (ELF3): 1.29 fold enrichment (6-mer frequency, TF over GST control)
- binding signal (CRX): 1.49 fold enrichment (6-mer frequency, TF over GST control)
- binding signal (ETV1): 1.22 fold enrichment (6-mer frequency, TF over GST control)
